SMN2 splice up – enhancers of SMN2 splice variant expression; HEK293 SMN2-luciferase splicing reporter, luminescence, 30-36 h; Potency, µM (highest dose often 46.1 µM), without a hit: at the top dose activity change, positive = activation, most hits filed as activators; 2.8% of 210,000 active; also: % of control where 0% means no effect; nearly all actives have a fitted effect of over 55% in size
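qHTS luciferase splicing reporter: luminescence rises when SMN2 exon 7 is included in transfected HEK293 cells. Compound exposure lasted 30-36 h at 37C, with 4.5 mM final sodium butyrate as control, followed by a ONE-Glo read.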
NPC1 promoter act – activates the NPC1 promoter | Huh7 NPC1 promoter luciferase reporter, 24 h | Potency, µM (top dose mostly 9.22 µM), without a hit: at the highest dose activation, most hits filed as activators | 2.4% of 320,000 active | AID 485313; also: % of control where 0% means no effect; nearly all actives have a fitted effect of over 60% in size
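In 1536-well qHTS, Huh7 cells harboring an NPC1 promoter–luciferase construct received compound for 24 h; activation was quantified by luminescence following luciferase reagent addition.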
ELG1 genotoxic – genotoxicity induction in ELG1-luciferase HEK293T cells; HEK293T ELG1-luciferase reporter, luminescence, 16 h; Potency, µM (series often up to 46 µM), without a hit: at the top dose activity change, positive = activation, usual class: activators; 1.3% of 330,000 active; AID 504466; also: % of control where 0% means no effect; nearly all actives have a fitted effect of over 60% in size
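After overnight (16 hr) compound treatment at 37 °C, ELG1-luciferase HEK293T cells were lysed with ONE-Glo; luminescence quantified 30 min later at room temperature.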
Rab9 promoter act – activates the Rab9 promoter | Huh7 Rab9 promoter-luciferase reporter, luminescence, 24 h | 2.8% of 320,000 active | Potency, µM (highest dose often 9.22 µM), for the others: at the highest dose activation, negative = inhibition, actives largely listed as activators; also: % of control where 0% means no effect; nearly all actives have a fitted effect of over 60% in size
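Steps: seed 1500 Huh7 Rab9-luc cells per well, rest 2 h at 37 °C; add compound in DMSO; incubate 24 h; add luciferase reagent, 10 min ambient; read luminescence.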
FLuc counter – inhibits or activates purified firefly luciferase, miR-21 counter-screen. P08659. purified FLuc, Km substrates, luminescence inhibition. AID 588342. 6.9% of 360,000 active. Potency, µM (top dose mostly 57.5 µM), inactives show top-dose activity change, negative = inhibition, actives largely listed as inhibitors;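 also: plate controls were vehicle for no effect and reference inhibitor for full effect; nearly all actives have a fitted effect of over 55% in size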
Target sequence (P08659 whole entry, looked up): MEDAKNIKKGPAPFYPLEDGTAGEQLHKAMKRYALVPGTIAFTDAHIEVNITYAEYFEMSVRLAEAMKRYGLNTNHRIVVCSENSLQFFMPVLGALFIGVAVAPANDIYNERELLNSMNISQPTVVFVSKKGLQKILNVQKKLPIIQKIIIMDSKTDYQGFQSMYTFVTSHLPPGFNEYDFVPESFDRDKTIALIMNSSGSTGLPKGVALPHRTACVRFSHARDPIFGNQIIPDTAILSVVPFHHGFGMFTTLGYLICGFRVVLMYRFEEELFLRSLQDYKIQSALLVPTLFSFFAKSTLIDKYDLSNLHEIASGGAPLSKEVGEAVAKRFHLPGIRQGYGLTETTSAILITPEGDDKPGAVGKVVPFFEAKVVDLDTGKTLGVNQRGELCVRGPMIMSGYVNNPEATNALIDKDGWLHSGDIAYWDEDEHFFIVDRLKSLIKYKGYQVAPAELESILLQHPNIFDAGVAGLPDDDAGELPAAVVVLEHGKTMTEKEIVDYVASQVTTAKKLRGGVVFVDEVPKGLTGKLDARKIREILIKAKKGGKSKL
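Purified P. pyralis luciferase, 10 nM final, with Km-level 10 uM D-luciferin and 10 uM ATP in 50 mM Tris acetate pH 7.5, 10 mM Mg acetate, 0.01% Tween-20, 0.05% BSA; 6-point qHTS titration about 60 µM downward; luminescence read.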
* = called active by the depositor; u = inconclusive; x = no result shown; [ ] = another dose, or the depositor's remark. Rows were chosen to be rich in hits. Some 7.5% of all compounds tested hit in one or more screens of this group. Calls follow the shape of the dose curve; as a rule, active = well fitted curve in the direction sought with a large enough effect; inconclusive = small, poorly fitted or top-dose-only effect, or another doubt; inactive = no such curve, though single readings can be large; an effect the other way counts as inactive or inconclusive. Potency is read from the fitted curve at half-maximal effect.

SMILES | SMN2 splice up | NPC1 promoter act | ELG1 genotoxic | Rab9 promoter act | FLuc counter
N/C(=N\OC(=O)/C=C/c1ccccc1Cl)c1ccccn1 | u | 0.5µM* | u | 0.28µM* | 0.6µM*
COc1ccccc1C(=O)NC1CCCc2ccccc21 (stereo not given) | x | -2% | -8% | 3% | 0%
NC(=O)c1ccc(-c2ccc(Br)cc2)o1 | 3% | 7% | u | 8% | 19µM*
CCc1nccn1-c1cc(C(C)(C)C)nc2c(-c3ccc(Cl)cc3)cnn12 | 18% | 0% | 0% | 8% | u
CCn1c(SCC(N)=O)nc2sc3c(c2c1=O)CCN(C)C3 | x | -1% | -4% | 0% | 2%
CCOC(=O)/C(C#N)=C\c1cc(C)n(-c2ccccc2)c1C | -66% | 1.6µM* | u | 1.8µM* | 0.43µM*
O=C(COC(=O)c1ccccc1NC(=O)c1ccco1)NC1CC1 | 3% | 4% | 2% | 6% | 4%
Cc1ccc(NC(=O)c2ccc3snnc3c2)cc1C | 20µM* | u | u | u | 15µM*
O=c1cc(-c2ccccc2)nc2cc(-c3ccco3)[nH]n12 | x | 22% | 16% | u | 3.4µM*
COc1ccc(/C=C\C(=O)NCC(=O)N/N=C/c2cccc(OC)c2O)cc1 | x | 2% | -2%[9.26 µM] | -1% | -4%
N#Cc1ccccc1OCC(=O)NNC(=O)CCC1CCCC1 | x | x | 0% | x | x
Cc1ccc(OCC(=O)NC2=NCCS2)cc1 | -17% | 24% | 4% | 20% | 11µM*
CC(=O)c1cc2c(cc1NC(=O)CCC1CCCC1)OCO2 | -3% | 1% | 3% | -8% | -19%
CCOc1ccc(C(=O)Nc2ccc(NC(=O)c3ccccc3)cc2)cc1Br | -6% | -1% | 10% | -4% | 2%
CCOc1ccccc1OCCCOc1ccc(C)cc1Br | 2% | 4% | 11% | 19% | 11µM*
O=C(CN1CCN(c2ccccc2F)CC1)c1ccc(O)cc1O | x | -9% | 1% | -5% | -2%
Cc1cc(NC(=O)C(C)C)ncc1NC(=O)c1ccccn1 | 13µM* | u | u | 3.2µM* | u
O=C(N/N=C/c1ccc(OCC(=O)N2CCCCC2)cc1)c1ccccc1O | 2% | 13% | 1% | 12% | 15µM*
O=C(CN1C(=O)CCC1=O)Nc1nc(-c2ccc3ccccc3c2)cs1 | 27% | 26% | 14% | u | 17µM*
COC(=O)c1ccc2[nH]c(CO)c(-c3ccccc3)c2c1 | x | 3% | 9% | -6% | -10%
COc1ccc(-c2csc3nc(-c4ccccc4C)oc(=O)c23)cc1OC | 7% | x | x | x | -2%
CCOc1ccc(S(=O)(=O)N(CC(=O)N2CCc3ccccc32)Cc2ccco2)cc1 | -15% | 6% | -11% | 1% | -1%
CCOC(=O)c1ccc(NC(=O)CC2Sc3ncnn3C2=O)cc1 (stereo not given) | -2% | -2% | -15% | -2% | u
Cc1cccc(NC(=O)Cn2c(=O)n(C)c3ccccc32)c1 | 0% | -1% | 1% | -2% | 7%
Clc1ccc(-c2cc3ccccc3[nH]2)cc1 | 18% | u | u | 4µM* | 9.5µM*
SMILES | SMN2 splice up | NPC1 promoter act | ELG1 genotoxic | Rab9 promoter act | FLuc counter
CCOc1ccc2nc(NC(=O)Cc3cccs3)sc2c1 | u | u | u | u | 12µM*
O=C(Nc1sc2c(c1C(=O)NCc1ccco1)CCCC2)c1ccc2c(c1)OCO2 | u | 0% | 10µM* | u | 12µM*
O=c1cc(-c2ccc(O)cc2)oc2ccc3ccccc3c12 | x | 0.89µM* | u | u | 0.067µM*
COc1cc(C2C(C(=O)Nc3ccccc3)=C(C)Nc3nc(SCC(=O)c4ccc(C)cc4)nn32)ccc1O (stereo not given) | x | x | x | x | 5%
O=C(O)c1cccc(NC(=O)C2CCCO2)c1 (stereo not given) | 7% | 2% | -9% | -1% | 1%
COc1ccc(CC(=O)OCc2cc3ccc(C)cc3[nH]c2=O)cc1 | -3% | -2% | -42% | 7% | -10%
O=C(COC(=O)c1cccc(S(=O)(=O)N2CCOCC2)c1)c1ccccc1 | x | -4% | -3% | -2% | 13µM*
COc1cc(/C=N\NC(=O)CC#N)ccc1OC/C=C/c1ccccc1 | x | -2% | -3% | 9% | 1%
